Measured values taken from PubChem BioAssay (NCI).
Compounds without any hit were thinned out: in the full panel of roughly 83,000, 20% have a hit.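 Cell lines were cultured in 96-well plates, exposed to a single compound concentration, and assessed for percent growth 48 hours later.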 Active and inactive are the calls of the source. Rule for the calls: active = growth percent below 10; inactive = the rest.

Key:
Test in all cases: NCI-60 one-dose screen, 48 h (100 = growth as untreated, 0 = no growth, -100 = all killed)
Settings in all cases: 10 µM unless noted
NCI-H226 lung = system: NCI-H226 lung
NCI-H322M lung = system: NCI-H322M lung
HOP-62 NSCLC = system: HOP-62 NSCLC
NCI-H460 lung = system: NCI-H460 lung
HOP-92 NSCLC = system: HOP-92 NSCLC
NCI-H522 lung = system: NCI-H522 lung
A549/ATCC NSCLC = system: A549/ATCC NSCLC
786-0 renal = system: 786-0 renal
DU-145 prostate = system: DU-145 prostate
K-562 leukemia = system: K-562 leukemia
MALME-3M melanoma = system: MALME-3M melanoma
MDA-MB-231 breast = system: MDA-MB-231 breast
RXF 393 renal = system: RXF 393 renal
SF-268 CNS = system: SF-268 CNS
SF-295 CNS = system: SF-295 CNS
SF-539 CNS = system: SF-539 CNS
M14 melanoma = system: M14 melanoma
COLO 205 colon = system: COLO 205 colon
UACC-257 melanoma = system: UACC-257 melanoma

Measured: growth

CCOC(=O)c1sc2ccc(NCc3nc[nH]c3C)cc2c1NC(=O)c1cc(OC)c(OC)c(OC)c1
inactive: NCI-H226 lung 84.3% | NCI-H322M lung 91% | HOP-62 NSCLC 93.9% | NCI-H460 lung 92.6% | HOP-92 NSCLC 75.1% | NCI-H522 lung 84.8% | A549/ATCC NSCLC 101% | 786-0 renal 84.8% | DU-145 prostate 86.7% | K-562 leukemia 44.2% | MALME-3M melanoma 80.1% | MDA-MB-231 breast 73.3% | RXF 393 renal 79.2% | SF-268 CNS 98% | SF-295 CNS 97.3% | SF-539 CNS 91.7% | M14 melanoma 96.8%

COc1ccc(-n2nnc(C(=O)NCCc3c[nH]c4ccc(F)cc34)c2C)cc1
inactive: NCI-H226 lung 97.9% | NCI-H322M lung 101% | HOP-62 NSCLC 86.5% | NCI-H460 lung 100% | HOP-92 NSCLC 87.6% | NCI-H522 lung 76.1% | A549/ATCC NSCLC 82% | 786-0 renal 99.6% | COLO 205 colon 111% | DU-145 prostate 107% | MALME-3M melanoma 106% | MDA-MB-231 breast 97.8% | RXF 393 renal 105% | SF-268 CNS 97.3% | SF-295 CNS 102% | SF-539 CNS 103% | UACC-257 melanoma 87.7%

CS(=O)(=O)c1ccc(N/N=C/c2c(-c3ccc(S(C)(=O)=O)cc3)[nH]c3ccc(F)cc23)cc1
active: RXF 393 renal -10.9% | SF-295 CNS -52.8% | SF-539 CNS -19.8%
inactive: NCI-H322M lung 45% | HOP-62 NSCLC 28.1% | NCI-H460 lung 12.8% | HOP-92 NSCLC 16.3% | NCI-H522 lung 27.6% | A549/ATCC NSCLC 44.7% | 786-0 renal 15.9% | DU-145 prostate 39.9% | K-562 leukemia 10.5% | MALME-3M melanoma 10.7% | MDA-MB-231 breast 29.6% | SF-268 CNS 39.3% | UACC-257 melanoma 14.1% | M14 melanoma 32.9%

O=C(/C=C/C12c3ccccc3C(c3ccccc31)C1C(=O)N(c3ccccc3)C(=O)C12)c1ccccc1 (centres undefined)
active: NCI-H226 lung -27.4% | NCI-H460 lung -41.3% | HOP-92 NSCLC -6.42% | 786-0 renal 3.15% | DU-145 prostate 5.98% | MALME-3M melanoma -38.1% | MDA-MB-231 breast -3.22% | RXF 393 renal -72.8% | SF-295 CNS -3.2% | SF-539 CNS -3.29%
inactive: NCI-H322M lung 12.9% | HOP-62 NSCLC 28.7% | NCI-H522 lung 16.7% | A549/ATCC NSCLC 20.5% | K-562 leukemia 14.5% | SF-268 CNS 35.9% | UACC-257 melanoma 33.6% | M14 melanoma 14.7%

CCN(CC)CCCNC(=O)c1ccc(N)cc1
inactive: NCI-H226 lung 101% | NCI-H322M lung 94.7% | HOP-62 NSCLC 98.5% | NCI-H460 lung 103% | HOP-92 NSCLC 101% | NCI-H522 lung 101% | A549/ATCC NSCLC 105% | 786-0 renal 100% | K-562 leukemia 35.8% | MALME-3M melanoma 94.3% | MDA-MB-231 breast 104% | RXF 393 renal 110% | SF-268 CNS 102% | SF-295 CNS 99.3% | SF-539 CNS 106% | UACC-257 melanoma 92.9% | M14 melanoma 98.7%

CCn1c(Sc2nnc(Nc3ccccc3)s2)nc2c1c(=O)n(C)c(=O)n2C
inactive: NCI-H322M lung 91.4% | HOP-62 NSCLC 93.5% | NCI-H460 lung 106% | HOP-92 NSCLC 61.5% | NCI-H522 lung 114% | A549/ATCC NSCLC 99.9% | 786-0 renal 93.2% | DU-145 prostate 113% | K-562 leukemia 114% | MALME-3M melanoma 94.9% | MDA-MB-231 breast 97.8% | RXF 393 renal 91.4% | SF-268 CNS 103% | SF-295 CNS 91.9% | SF-539 CNS 96.2% | UACC-257 melanoma 97.4% | M14 melanoma 104%

O=C(/C=C/c1ccccc1)c1ccc2ccccc2c1
active: NCI-H522 lung -3.88%
inactive: NCI-H226 lung 98.5% | NCI-H322M lung 99.8% | HOP-62 NSCLC 96.5% | NCI-H460 lung 110% | HOP-92 NSCLC 94.6% | A549/ATCC NSCLC 96.3% | 786-0 renal 90.8% | COLO 205 colon 38.3% | DU-145 prostate 105% | K-562 leukemia 56.9% | MALME-3M melanoma 95.9% | MDA-MB-231 breast 94.3% | RXF 393 renal 96.5% | SF-268 CNS 94.8% | SF-295 CNS 107% | SF-539 CNS 99.2% | UACC-257 melanoma 87.9%

Cc1nn(-c2ccccc2)c2c1C(c1ccc([N+](=O)[O-])cc1)C(C#N)=C(N)O2 (centres undefined)
inactive: NCI-H226 lung 99.3% | NCI-H322M lung 116% | HOP-62 NSCLC 94.3% | NCI-H460 lung 108% | HOP-92 NSCLC 91.7% | NCI-H522 lung 97.5% | A549/ATCC NSCLC 102% | 786-0 renal 102% | DU-145 prostate 111% | MDA-MB-231 breast 87.4% | RXF 393 renal 99.2% | SF-268 CNS 108% | SF-539 CNS 95.9% | UACC-257 melanoma 88.1% | M14 melanoma 106%

Fc1ccc(Nc2ccc3cc(OCCCN4CCOCC4)ccc3n2)cc1F
inactive: NCI-H226 lung 76.8% | NCI-H322M lung 71.4% | HOP-62 NSCLC 65.9% | NCI-H460 lung 36.6% | HOP-92 NSCLC 52.8% | A549/ATCC NSCLC 42.9% | 786-0 renal 48.6% | DU-145 prostate 64.2% | MALME-3M melanoma 42.6% | RXF 393 renal 61.1% | SF-268 CNS 59.3% | SF-295 CNS 19.7% | SF-539 CNS 37.5% | UACC-257 melanoma 30.4%
active: NCI-H522 lung -21.4% | K-562 leukemia -12% | MDA-MB-231 breast -40.9% | M14 melanoma -6.62%
